From PubChem BioAssay (NCI)
Compounds without any hit were thinned out: in the full panel of roughly 83,000, 20% have a hit.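 A percent growth of 40 corresponds to 60% growth inhibition; 0 means no net growth; -100 means all cells died. Active threshold: below 10.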 Values without a mark were called inactive. The source made the active and inactive calls.

Key:
Assay in all cases: NCI-60 one-dose screen, 48 h (100 = growth as untreated, 0 = no growth, -100 = all killed)
HCT-15 colon = settings: 10 µM unless noted
SNB-75 CNS = settings: 10 µM
SNB-19 CNS = settings: 10 µM unless noted
U251 CNS = settings: 10 µM unless noted
PC-3 prostate = settings: 10 µM unless noted
UACC-62 melanoma = settings: 10 µM unless noted
LOX IMVI melanoma = settings: 10 µM unless noted
SK-MEL-28 melanoma = settings: 10 µM unless noted
SK-MEL-2 melanoma = settings: 10 µM unless noted
EKVX NSCLC = settings: 10 µM unless noted
SN12C renal = settings: 10 µM unless noted
UO-31 renal = settings: 10 µM unless noted
ACHN renal = settings: 10 µM unless noted
A498 renal = settings: 10 µM unless noted
CCRF-CEM leukemia = settings: 10 µM unless noted
MOLT-4 leukemia = settings: 10 µM unless noted
SK-MEL-5 melanoma = settings: 10 µM unless noted
TK-10 renal = settings: 10 µM unless noted
CAKI-1 renal = settings: 10 µM unless noted

Row | SMILES | growth (HCT-15 colon) | growth (SNB-75 CNS) | growth (SNB-19 CNS) [%] | growth (U251 CNS) | growth (PC-3 prostate) | growth (UACC-62 melanoma) | growth (LOX IMVI melanoma) | growth (SK-MEL-28 melanoma) | growth (SK-MEL-2 melanoma) | growth (EKVX NSCLC) [%] | growth (SN12C renal) | growth (UO-31 renal) | growth (ACHN renal) [%] | growth (A498 renal) | growth (CCRF-CEM leukemia) | growth (MOLT-4 leukemia) | growth (SK-MEL-5 melanoma) | growth (TK-10 renal) | growth (CAKI-1 renal)
1 | COc1ccc(C(=O)NC(=O)Nc2cc3c(cc2F)/C(=C/c2[nH]c(C)c(CCC(=O)O)c2C)C(=O)N3)c(F)c1 | 28% | 9.65% (active) | 20 | 9.72% (active) | 22.6% | 31.3% | 38.5% | 44.4% | 22.1% | 65.3 | 27.6% | 58.6% | 65.5 | 12.3% | 7.61% (active) | 33.9% | – | – | –
2 | COc1cc(C2C3=C(COC3=O)Nc3cc4c(cc32)OCO4)cc2c1OCO2 (stereo unspecified) | 9.19% (active) | 42.2% | 31 | 18.5% | 24% | 41.3% | 16% | – | 41.6% | 44.6 | 23.4% | 51% | – | 21.3% | 8.12% (active) | 12.1% | -60.6% (active) | 55% | 44.1%
3 | Cn1c(=O)c2[nH]c(C3CC=CCC3)nc2n(C)c1=O (stereo unspecified) | 106% | 93.9% | 100 | 105% | 87.6% | 96% | – | 117% | 97.6% | 113 | 99.4% | 72.3% | 101 | 105% | 104% | 123% | 111% | 112% | 118%
4 | COc1ccc(S(=O)(=O)n2ccc(-c3ccc4c(c3)CCC(C)(C)O4)n2)cc1OC | 71.9% | 84.6% | 87.4 | 79.5% | 69.5% | 63.9% | – | – | 56.2% | – | 83.1% | – | 78 | 52.8% | 82.2% | 63.8% | 28.2% | 72.1% | 58.3%
5 | COc1cc2c(c(OC)c1OC)-c1ccc(N)c(=O)cc1[C@@H](NC(C)=O)CC2 | 11.8% | 33.8% | 34.2 | 18% | 29.3% | 30.8% | – | 61.8% | – | 51.4 | 27.6% | 40% | 27.5 | -12.7% (active) | 21.6% | 20.7% | -54.3% (active) | 33.4% | 19.1%
6 | COc1ccc(C2=CC(c3cc(OC)c(OC)c(OC)c3)NC(=O)N2)cc1OC (stereo unspecified) | 27.5% | 2.17% (active) | 38.1 | 21.1% | 51% | 44.5% | – | 40% | 20.7% | 35.5 | 23.7% | 22.8% | – | 19.3% | 6.59% (active) | 17.9% | 18.5% | 12.8% | 5.82% (active)
7 | O=C1C(Cl)=C(Nc2ccccn2)C(=O)c2ccccc21 | 43.5% | 62.1% | 93.2 | 42.2% | 63.6% | 1.2% (active) | 14.5% | – | 88.2% | 98.1 | 5.54% (active) | 12.6% | 17 | 100% | 56.4% | 62.8% | -84.2% (active) | – | 53.1%
8 | C=C1CCC2C3(C)COC(c4c(OC)cccc4OC)OC3CCC2(C)C1C/C=C1/C(=O)OCC1O (stereo unspecified) | 48.3% | 50.8% | 77.3 | 35.4% | 20.6% | 58.9% | – | 97.3% | 50% | 96.5 | 28.2% | 46.2% | 66 | 102% | -33.1% (active) | 51.4% | 64.7% | 50.5% | 172%
9 | CCc1cnc(=S)n(-c2ccccc2)c1 | 103% | 117% | 107 | 117% | 98.7% | 109% | 95.4% | 114% | – | – | 103% | 97% | 99.6 | 117% | 129% | 125% | 117% | 122% | –
10 | CN(C)c1nc2c(N)ncnc2n1C1OC(CO)C(O)C1O (stereo unspecified) | 104% | 111% | 107 | 110% | 94.2% | 99.1% | 104% | 122% | 99.4% | 112 | 104% | 79.5% | 99.4 | 114% | 105% | 111% | – | 107% | 99.3%
11 | O=c1[nH]c(-c2ccccc2)nc(CN2CCCCC2)c1O | 113% | 96.3% | 97.3 | 103% | 105% | 98.6% | 97.4% | – | 111% | 112 | 93.9% | 95.1% | 106 | 111% | 96.8% | 120% | 111% | 108% | 91.5%
12 | COc1ccc2c(c1)[nH]c(=O)c1c3cc(C)c(C)cc3cn21 | -87.5% (active) | 84.8% | 25.6 | -97.1% (active) | -54.9% (active) | 42.5% | -99.2% (active) | -7.4% (active) | -4.76% (active) | 35.4 | -43.6% (active) | -31.4% (active) | 17.5 | 42% | -68.1% (active) | -10.9% (active) | – | -34% (active) | –
13 | CCOC(=O)C1=C(C)NC(C)=C(C(=O)OCC)C1(C)C | 101% | 87.3% | 98.1 | 107% | 98.2% | 98.7% | 104% | 102% | – | 108 | 97% | 100% | 106 | 108% | 94.4% | 97% | 97.7% | 109% | 107%
14 | COc1cc(C2CC(c3ccc4c(c3)OCO4)=NN2C(C)=O)cc(OC)c1OC (stereo unspecified) | 40.4% | -12.1% (active) | 47.6 | 28.2% | 43.8% | 46.2% | – | 52.7% | 28.5% | 38.7 | 46.3% | – | – | 28.8% | 16% | 36% | 11.7% | 38.2% | 2.4% (active)
15 | CNC(=S)NNC(=O)C1CC1 | 105% | 96.5% | 106 | 109% | 102% | 111% | 99.9% | – | – | 105 | 109% | 77.5% | 106 | 109% | 97.3% | 85.1% | 105% | 119% | 96%
16 | C=C[C@@H]1C[C@H](O)Cc2ccccc2N1 | 103% | 102% | 108 | 99.1% | 106% | 102% | – | 112% | 123% | 107 | 103% | 99.5% | 107 | 99.9% | -30.7% (active) | – | 110% | 95.5% | 100%
17 | Nc1nc(=O)c2ccccc2s1 | 101% | 94.1% | 104 | 111% | 99.4% | 97.2% | – | 121% | 104% | 111 | 98.9% | – | 99.4 | 131% | 92.2% | 103% | 116% | 114% | 101%
18 | COC(=O)c1cccc2c1N(C)c1c(cccc1C(=O)OC)CC2 | 97.9% | 106% | 111 | 111% | 97.4% | 98.7% | 87.7% | 120% | – | 112 | 107% | – | 104 | 132% | 89% | 97.4% | 106% | 121% | 97.7%
